Laboratory results reported in PubChem BioAssay (Tox21).
Unmarked numbers belong to inactive results. Inconclusive results are not listed. A call without a number means that no potency is given here. Calls of active or inactive are those of the source. Unless noted, calls follow the shape of the dose curve; as a rule, active = well fitted curve in the direction sought with a large enough effect in the repeat runs; inconclusive = weak or mixed curves; inactive = no such curve, though single readings can be large; an effect the other way counts as inactive or inconclusive.

Assays:
[1] = Caspase-3/7 induction in HepG2 cells by small molecules, qHTS assay (AID 1346978); conditions: HepG2 caspase-3/7 activation, Caspase-Glo luminescence, 17 h; series mostly up to 92.4 µM; also: nearly all actives have a fitted effect of over 15% in size
In short: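 Wild-type HepG2 cells, 2,000/well, settled 5 hr at 37 C and 5% CO2, then compound-treated for 17 hr; caspase-3/7 activity read by luminescent Caspase-Glo 3/7 after 30 min at room temperature.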

[2] = Caspase-3/7 induction in CHO-K1 cells by small molecules, qHTS assay (AID 1346980); conditions: CHO-K1 caspase-3/7 induction, Caspase-Glo luminescence, 17 h; series mostly up to 92.4 µM; also: nearly all actives have a fitted effect of over 15% in size
In short: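 Wild-type CHO-K1 cells exposed to compounds for 17hr at 37 C, 5% CO2. Caspase-3/7 activity then measured by Caspase-Glo 3/7 luminescence after 30min at room temperature.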

[3] = Caspase-3/7 induction in HepG2 cells by small molecules, qHTS cell viability counter screen (AID 1346981); conditions: CellTiter-Fluor fluorescence, 17 h; series mostly up to 92.4 µM; also: nearly all actives have a fitted effect of over 30% in size
In short: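 In this quantitative HTS counter screen, compounds delivered in DMSO were left on unmodified HepG2 cells for 16 hr at 37 C. Viability was then determined fluorometrically with CellTiter-Fluor, in parallel with caspase-3/7 induction in the same wells.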

[4] = target: Acetylcholinesterase (Homo sapiens) (UniProt P22303); assay: Acetylcholinesterase (AChE) small molecule antagonists: colormetric cell-based qHTS assay (AID 1347395; calls by dose curve; also: nearly all actives have a fitted effect of over 30% in size); conditions: SH-SY5Y cells AChE activity, colorimetric (Ellman); series mostly up to 115 µM
In short: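 Neuroblastoma line SH-SY5Y supplied the enzyme; cells were preincubated with compound for 30 min at 37 C and 5% CO2. Acetylthiocholine with DTNB was then added for 90 min at 37 C, and thiocholine was measured by colour.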

[5] = target: Acetylcholinesterase (Homo sapiens) (UniProt P22303); assay: Acetylcholinesterase (AChE) small molecule antagonists: enzyme-based qHTS assay (AID 1347397; calls by dose curve; also: nearly all actives have a fitted effect of over 55% in size); conditions: Potency: AChE enzyme activity inhibition; series mostly up to 115 µM
In short: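 In this quantitative HTS, compounds from the Tox21 10K collection were preincubated 30 min at ambient temperature with recombinant human AChE dispensed at 50 mU/mL. Hydrolysis of acetylthiocholine was then followed for 10 min by DTNB colour development.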

[6] = target: Acetylcholinesterase (Homo sapiens) (UniProt P22303); assay: Acetylcholinesterase (AChE) small molecule antagonists: fluorescence cell-based qHTS assay (AID 1347398; calls by dose curve; also: nearly all actives have a fitted effect of over 50% in size); conditions: SH-SY5Y cells; Potency: AChE activity; series mostly up to 115 µM
In short: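 Cells (SH-SY5Y) attached overnight, were dosed with compound or DMSO vehicle for 30 min at 37 C, and then incubated 40 min at room temperature with acetylthiocholine and Thiolite Green; green fluorescence indexed AChE activity.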

[7] = target: Acetylcholinesterase (Homo sapiens) (UniProt P22303); assay: Acetylcholinesterase (AChE) small molecule antagonists: enzyme-based qHTS assay with human liver microsomes (AID 1347399; calls by dose curve; also: nearly all actives have a fitted effect of over 60% in size); conditions: Potency: qHTS inhibition; series mostly up to 115 µM
In short: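 Recombinant human AChE (50 mU/mL in the enzyme mix) and human liver microsomes (0.25 mg/mL final) were preincubated with compound and NADPH (0.25 mg/mL final) for 30 min at 37 C. Acetylthiocholine/DTNB was then added; thiocholine was read colorimetrically after 10 min at room temperature.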

[8] = target: Cytochrome P450 2D6 (Homo sapiens) (UniProt P10635); assay: Cytochrome P450 Family 2 Subfamily D Member 6 (CYP2D6) small molecule antagonists: luciferase reporter qHTS assay (AID 1671196); conditions: P450-Glo CYP2D6 enzyme assay, luciferin luminescence, 1 h; series mostly up to 115 µM; also: nearly all actives have a fitted effect of over 50% in size; also: potency is read from the fitted curve at half-maximal effect
In short: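 Test chemicals meet CYP2D6 plus proluciferin substrate (10 min, RT); NADPH regenerating solution then drives turnover for 1 h. Detection reagent halts the reaction; luminescence measured after 20 min.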

[9] = target: Cytochrome P450 2C19 (Homo sapiens) (UniProt P33261); assay: Cytochrome P450 Family 2 Subfamily C Member 19 (CYP2C19) small molecule antagonists: luciferase reporter qHTS assay (AID 1671197); conditions: P450-Glo CYP2C19 enzyme, luciferin luminescence, 1 h; series mostly up to 115 µM; also: nearly all actives have a fitted effect of over 65% in size; also: potency is read from the fitted curve at half-maximal effect
In short: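 Quantitative high-throughput screen of the Tox21 library using CYP2C19 with proluciferin substrate. Reaction: NADPH regeneration, 37C, 1 h, after 10 min compound preincubation at room temperature. Readout: luminescence.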

[10] = target: Cytochrome P450 2C9 (Homo sapiens) (UniProt P11712); assay: Cytochrome P450 Family 2 Subfamily C Member 9 (CYP2C9) small molecule antagonists: luciferase reporter qHTS assay (AID 1671198); conditions: P450-Glo CYP2C9 enzyme assay, luciferin luminescence; series mostly up to 115 µM; also: nearly all actives have a fitted effect of over 50% in size; also: potency is read from the fitted curve at half-maximal effect
In short: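 P450-Glo proluciferin substrate with CYP2C9 enzyme; 10 min RT preincubation, then NADPH regeneration 1 h at 37C; luciferin detection reagent 20 min RT, luminescence in relative luminescence units.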

[11] = target: Cytochrome P450 1A2 (Homo sapiens) (UniProt P05177); assay: Cytochrome P450 Family 1 Subfamily A Member 2 (CYP1A2) small molecule antagonists: luciferase reporter qHTS assay (AID 1671199); conditions: P450-Glo CYP1A2 enzyme, luciferin luminescence, 1 h; series mostly up to 115 µM; also: nearly all actives have a fitted effect of over 50% in size; also: potency is read from the fitted curve at half-maximal effect
In short: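 Steps: enzyme-substrate mix dispensed; test compounds and furafylline control pinned in; 10 min room temperature; NADPH regeneration solution added, 1 h; reaction stopped with luciferin detection reagent; luminescence read after 20 min.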

[12] = target: Voltage-gated inwardly rectifying potassium channel KCNH2 (Homo sapiens) (UniProt Q12809); assay: Human Ether-a-go-go-Related Gene (hERG) channel small molecule antagonists: fluorescence cell-based qHTS assay (AID 1671200); conditions: hERG-U2OS cells, FluxOR thallium flux fluorescence; series mostly up to 76.8 µM; also: nearly all actives have a fitted effect of over 50% in size; also: potency is read from the fitted curve at half-maximal effect
In short: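 Measured: Tl+ flux via fluorescence (480/540 nm) in hERG-expressing U2OS cells after 1 h dye loading at room temperature.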

[13] = target: Cytochrome P450 3A4 (Homo sapiens) (UniProt P08684); assay: Cytochrome P450 Family 3 Subfamily A Member 4 (CYP3A4) small molecule antagonists: luciferase reporter qHTS assay (AID 1671201); conditions: P450-Glo CYP3A4 enzyme, luciferin luminescence, 1 h; series mostly up to 115 µM; also: nearly all actives have a fitted effect of over 50% in size; also: potency is read from the fitted curve at half-maximal effect
In short: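 Setup: enzyme-substrate mix, compound pin transfer, 10 min RT. Reaction: NADPH regeneration solution, 1 h RT. Readout: detection reagent stops turnover, luminescence measured after 20 min, expressed in relative luminescence units.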

[14] = Caspase-3/7 induction in CHO-K1 cells by small molecules, qHTS cell viability counter screen (AID 1346979); conditions: CellTiter-Fluor fluorescence, 17 h; series mostly up to 92.4 µM; also: nearly all actives have a fitted effect of over 35% in size
In short: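 To flag cytotoxic compounds, treated CHO-K1 wild-type cells were given CellTiter-Fluor at 16hr and read fluorescently after 1hr at 37C; the caspase-3/7 luminescence was measured in these same wells.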

[15] = target: Nuclear receptor subfamily 1 group I member 2 (Homo sapiens) (UniProt O75469); assay: Human pregnane X receptor (PXR) small molecule agonists, qHTS assay (AID 1346982); conditions: PXR-Luc HepG2, CYP3A4 luciferase reporter, 24 h; series mostly up to 92.4 µM; also: nearly all actives have a fitted effect of over 35% in size; also: potency is read from the fitted curve at half-maximal effect
In short: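 Reporter HepG2 cells expressing PXR-Luc are cultured in charcoal-stripped FBS (5%), treated with compounds for 24 hr at 37 C, and assayed by ONE-Glo luminescence after 30 min at room temperature.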

[16] = Human pregnane X receptor (PXR) small molecule agonists, qHTS cell viability counter screen (AID 1346977); conditions: PXR-Luc HepG2 viability, CellTiter-Fluor, 24 h; series mostly up to 92.4 µM; also: nearly all actives have a fitted effect of over 50% in size; also: potency is read from the fitted curve at half-maximal effect
In short: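 Readout is CellTiter-Fluor fluorescence from PXR-Luc HepG2 cells. Plated cells rested 5hr, then were treated with compounds for 24hr at 37C and 5% CO2, with reagent present during the last hour.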

[17] = target: Nuclear receptor subfamily 1 group I member 2 (Rattus norvegicus) (UniProt Q9R1A7); assay: Rat pregnane X receptor (rPXR) activation by small molecules, qHTS assay (AID 1346983); conditions: rPXR luciferase reporter cells, One-Glo luminescence, 24 h; max activation: stronger effect = higher value; also: nearly all actives have a fitted effect of over 20% in size
In short: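 Cell-based rPXR activation assay: rPXR cells, 2,000 per well, rested 5hr at 37 C, then exposed to compounds in DMSO for 24 hr at 37 C. Luciferase activity read by One-Glo luminescence after 30 min at room temperature.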

[18] = target: Nuclear receptor subfamily 1 group I member 2 (Homo sapiens) (UniProt O75469); assay: CYP3A4 induction through human pregnane X receptor (PXR) by small molecules, qHTS assay (AID 1346984); conditions: DPX-2 HepG2 PXR, CYP3A4-luciferin luminescence, 24 h; series mostly up to 46.1 µM; also: nearly all actives have a fitted effect of over 40% in size
In short: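 Induction measured in HepG2-based DPX-2 cells co-expressing human PXR and a CYP3A4 promoter-driven luciferase. After a 24-hour compound exposure, cells received CYP3A4 luciferin substrate at 3uM final for 3 hours, and light output was then recorded.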

[19] = target: Nuclear receptor subfamily 1 group I member 2 (Homo sapiens) (UniProt O75469); assay: Human pregnane X receptor (PXR) activation by small molecules, qHTS assay (AID 1346985); conditions: DPX-2 HepG2 CYP3A4-luciferase, 24 h; series mostly up to 38.3 µM; also: nearly all actives have a fitted effect of over 40% in size
In short: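 DPX-2 cells (HepG2 co-transfected with a PXR response element and a CYP3A4-promoter luciferase construct) were seeded at 2,000 per well, rested 5 hr at 37C, then exposed to DMSO-dissolved compounds for 24 hr. Activation was read as luciferase luminescence.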

Cytochrome P450 1A2 (Homo sapiens), sequence (P05177 whole entry, looked up): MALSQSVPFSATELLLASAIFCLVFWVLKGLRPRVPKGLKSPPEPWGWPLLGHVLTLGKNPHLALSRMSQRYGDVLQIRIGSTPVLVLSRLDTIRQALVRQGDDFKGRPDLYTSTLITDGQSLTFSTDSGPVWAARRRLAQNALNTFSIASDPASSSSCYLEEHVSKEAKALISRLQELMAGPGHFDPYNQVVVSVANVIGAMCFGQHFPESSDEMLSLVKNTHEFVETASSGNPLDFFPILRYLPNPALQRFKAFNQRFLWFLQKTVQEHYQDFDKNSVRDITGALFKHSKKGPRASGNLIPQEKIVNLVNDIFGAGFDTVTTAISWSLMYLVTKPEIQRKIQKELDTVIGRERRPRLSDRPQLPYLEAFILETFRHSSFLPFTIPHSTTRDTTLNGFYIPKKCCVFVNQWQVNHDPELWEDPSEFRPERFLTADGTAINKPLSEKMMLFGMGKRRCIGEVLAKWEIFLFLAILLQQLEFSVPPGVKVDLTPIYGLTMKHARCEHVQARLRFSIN
Nuclear receptor subfamily 1 group I member 2 (Homo sapiens), sequence (O75469 whole entry, looked up): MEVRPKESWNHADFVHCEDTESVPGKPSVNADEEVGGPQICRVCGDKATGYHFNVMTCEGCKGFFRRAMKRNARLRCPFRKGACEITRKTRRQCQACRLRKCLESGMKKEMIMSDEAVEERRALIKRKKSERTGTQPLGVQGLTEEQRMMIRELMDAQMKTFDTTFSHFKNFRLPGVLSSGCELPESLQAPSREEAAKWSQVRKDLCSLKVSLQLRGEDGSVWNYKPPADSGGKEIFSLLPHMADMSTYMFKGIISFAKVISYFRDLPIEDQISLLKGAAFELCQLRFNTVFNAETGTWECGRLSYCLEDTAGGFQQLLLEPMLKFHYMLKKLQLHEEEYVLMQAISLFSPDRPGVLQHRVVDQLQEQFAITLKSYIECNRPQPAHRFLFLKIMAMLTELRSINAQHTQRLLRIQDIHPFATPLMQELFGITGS
Voltage-gated inwardly rectifying potassium channel KCNH2 (Homo sapiens), sequence (Q12809 whole entry, looked up): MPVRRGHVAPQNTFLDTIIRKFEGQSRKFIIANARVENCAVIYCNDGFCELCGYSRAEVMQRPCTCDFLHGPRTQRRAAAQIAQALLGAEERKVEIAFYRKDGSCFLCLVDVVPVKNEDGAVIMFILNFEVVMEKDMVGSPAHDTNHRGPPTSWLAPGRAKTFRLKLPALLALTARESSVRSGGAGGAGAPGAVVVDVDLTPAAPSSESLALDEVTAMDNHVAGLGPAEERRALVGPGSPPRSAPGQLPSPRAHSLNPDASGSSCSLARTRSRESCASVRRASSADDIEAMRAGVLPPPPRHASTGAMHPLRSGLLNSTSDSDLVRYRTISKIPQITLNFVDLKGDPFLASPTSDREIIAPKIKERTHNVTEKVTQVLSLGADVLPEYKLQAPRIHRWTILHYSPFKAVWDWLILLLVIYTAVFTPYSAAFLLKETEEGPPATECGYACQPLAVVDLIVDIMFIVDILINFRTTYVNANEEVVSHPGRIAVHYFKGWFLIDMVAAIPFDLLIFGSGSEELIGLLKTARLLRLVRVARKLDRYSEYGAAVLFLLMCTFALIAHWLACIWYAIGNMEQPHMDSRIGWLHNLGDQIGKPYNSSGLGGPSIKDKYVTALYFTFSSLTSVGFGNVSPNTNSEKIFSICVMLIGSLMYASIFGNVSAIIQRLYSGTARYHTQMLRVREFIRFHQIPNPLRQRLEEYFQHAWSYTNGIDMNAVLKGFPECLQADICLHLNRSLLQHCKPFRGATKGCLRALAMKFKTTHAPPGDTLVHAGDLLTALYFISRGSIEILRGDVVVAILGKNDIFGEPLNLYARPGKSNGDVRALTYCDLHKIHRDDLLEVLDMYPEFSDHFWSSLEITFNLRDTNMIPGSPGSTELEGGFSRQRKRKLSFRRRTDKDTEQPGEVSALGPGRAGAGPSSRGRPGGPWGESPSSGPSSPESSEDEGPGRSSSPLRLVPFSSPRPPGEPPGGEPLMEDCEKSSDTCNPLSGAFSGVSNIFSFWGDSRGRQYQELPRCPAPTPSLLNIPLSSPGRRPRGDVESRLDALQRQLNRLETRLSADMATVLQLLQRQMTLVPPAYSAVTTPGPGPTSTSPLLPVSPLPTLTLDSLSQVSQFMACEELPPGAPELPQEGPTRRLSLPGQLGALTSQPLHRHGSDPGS
Cytochrome P450 2C9 (Homo sapiens), sequence (P11712 whole entry, looked up): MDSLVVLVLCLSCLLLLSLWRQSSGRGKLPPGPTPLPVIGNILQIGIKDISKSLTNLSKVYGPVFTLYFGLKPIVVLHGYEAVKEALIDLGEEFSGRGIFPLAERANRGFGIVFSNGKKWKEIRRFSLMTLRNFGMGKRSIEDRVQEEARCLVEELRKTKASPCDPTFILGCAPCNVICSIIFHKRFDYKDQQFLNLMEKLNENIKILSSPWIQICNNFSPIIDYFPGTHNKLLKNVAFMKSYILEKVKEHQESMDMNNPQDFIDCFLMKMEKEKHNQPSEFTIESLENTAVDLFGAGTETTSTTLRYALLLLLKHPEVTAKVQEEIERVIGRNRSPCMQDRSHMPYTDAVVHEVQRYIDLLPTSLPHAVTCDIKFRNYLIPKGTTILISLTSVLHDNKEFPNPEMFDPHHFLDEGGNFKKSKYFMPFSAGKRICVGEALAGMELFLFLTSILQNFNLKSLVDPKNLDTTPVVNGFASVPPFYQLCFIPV
Acetylcholinesterase (Homo sapiens), sequence (P22303 whole entry, looked up): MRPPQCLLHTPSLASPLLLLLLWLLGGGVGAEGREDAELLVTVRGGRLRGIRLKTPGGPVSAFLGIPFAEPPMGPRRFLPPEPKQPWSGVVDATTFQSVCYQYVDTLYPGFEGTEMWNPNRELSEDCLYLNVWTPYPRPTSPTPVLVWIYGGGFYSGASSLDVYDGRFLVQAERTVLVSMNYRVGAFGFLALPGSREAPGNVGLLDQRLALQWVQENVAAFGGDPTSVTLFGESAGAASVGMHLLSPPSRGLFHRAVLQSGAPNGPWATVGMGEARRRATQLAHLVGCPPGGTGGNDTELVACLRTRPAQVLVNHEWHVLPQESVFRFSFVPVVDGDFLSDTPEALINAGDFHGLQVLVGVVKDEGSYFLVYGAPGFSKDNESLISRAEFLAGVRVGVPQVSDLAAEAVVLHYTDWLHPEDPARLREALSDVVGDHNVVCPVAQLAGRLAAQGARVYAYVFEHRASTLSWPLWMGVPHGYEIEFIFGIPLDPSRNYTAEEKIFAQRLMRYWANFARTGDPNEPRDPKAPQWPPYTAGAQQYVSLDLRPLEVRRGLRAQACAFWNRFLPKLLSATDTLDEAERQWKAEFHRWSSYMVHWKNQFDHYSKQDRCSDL
Cytochrome P450 2D6 (Homo sapiens), sequence (P10635 whole entry, looked up): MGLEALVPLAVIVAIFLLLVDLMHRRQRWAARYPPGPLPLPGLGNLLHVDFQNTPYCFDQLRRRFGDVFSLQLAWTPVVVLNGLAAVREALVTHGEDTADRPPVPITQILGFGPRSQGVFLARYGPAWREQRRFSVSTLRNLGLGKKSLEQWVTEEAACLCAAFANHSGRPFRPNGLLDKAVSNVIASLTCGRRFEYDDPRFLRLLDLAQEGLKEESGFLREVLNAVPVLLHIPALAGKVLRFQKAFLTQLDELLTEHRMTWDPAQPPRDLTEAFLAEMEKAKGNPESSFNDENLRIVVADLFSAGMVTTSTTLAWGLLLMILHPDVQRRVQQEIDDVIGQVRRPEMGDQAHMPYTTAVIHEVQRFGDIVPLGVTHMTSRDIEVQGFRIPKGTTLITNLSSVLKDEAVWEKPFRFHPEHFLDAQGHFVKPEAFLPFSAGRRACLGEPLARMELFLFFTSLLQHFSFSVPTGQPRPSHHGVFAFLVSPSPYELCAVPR
Cytochrome P450 3A4 (Homo sapiens), sequence (P08684 whole entry, looked up): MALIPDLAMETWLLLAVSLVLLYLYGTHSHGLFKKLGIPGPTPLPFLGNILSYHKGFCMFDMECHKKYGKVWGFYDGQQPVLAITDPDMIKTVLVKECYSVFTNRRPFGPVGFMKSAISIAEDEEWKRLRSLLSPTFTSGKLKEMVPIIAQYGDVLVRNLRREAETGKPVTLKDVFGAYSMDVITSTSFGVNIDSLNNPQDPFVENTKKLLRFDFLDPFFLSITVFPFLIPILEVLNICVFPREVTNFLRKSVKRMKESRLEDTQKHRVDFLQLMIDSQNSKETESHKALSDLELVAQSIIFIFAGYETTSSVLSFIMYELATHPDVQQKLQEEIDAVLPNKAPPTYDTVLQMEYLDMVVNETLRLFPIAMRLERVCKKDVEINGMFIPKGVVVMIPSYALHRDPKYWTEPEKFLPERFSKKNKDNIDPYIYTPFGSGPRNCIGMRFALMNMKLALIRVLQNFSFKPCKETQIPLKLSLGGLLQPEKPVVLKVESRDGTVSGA
Cytochrome P450 2C19 (Homo sapiens), sequence (P33261 whole entry, looked up): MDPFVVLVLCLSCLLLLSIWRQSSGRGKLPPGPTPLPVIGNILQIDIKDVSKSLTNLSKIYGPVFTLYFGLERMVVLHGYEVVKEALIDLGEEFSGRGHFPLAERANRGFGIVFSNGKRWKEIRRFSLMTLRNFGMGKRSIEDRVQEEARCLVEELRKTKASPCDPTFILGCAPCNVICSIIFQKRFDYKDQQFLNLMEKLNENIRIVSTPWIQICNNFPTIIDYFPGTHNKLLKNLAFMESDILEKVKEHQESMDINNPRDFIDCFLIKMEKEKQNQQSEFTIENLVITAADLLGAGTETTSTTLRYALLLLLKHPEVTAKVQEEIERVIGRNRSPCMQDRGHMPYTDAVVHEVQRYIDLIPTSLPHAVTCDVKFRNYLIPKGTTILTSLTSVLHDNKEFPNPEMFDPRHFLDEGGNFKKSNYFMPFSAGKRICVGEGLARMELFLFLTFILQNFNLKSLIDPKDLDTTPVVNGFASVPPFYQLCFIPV

| Compound | Potency [1] | Potency [2] | Potency [3] | Potency [4] | Potency [5] | Potency [6] | Potency [7] | Potency [8] | Potency [9] | Potency [10] | Potency [11] | Potency [12] | Potency [13] | Potency [14] | Potency [15] | Potency [16] | max activation [17] | Potency [18] | Potency [19] |
| --- | --- | --- | --- | --- | --- | --- | --- | --- | --- | --- | --- | --- | --- | --- | --- | --- | --- | --- | --- |
| Fc1ccc(C2(Cn3cncn3)OC2c2ccccc2Cl)cc1 (stereo not given) | inactive | inactive | inactive | inactive | inactive | inactive | inactive | 39.9 µM (active) | 0.252 µM (active) | 5.64 µM (active) | 5.03 µM (active) | inactive | 0.894 µM (active) |  |  |  |  |  |  |
| CC(C(O)c1ccccc1)N(C)C/C=C/c1ccccc1 (stereo not given) | inactive | inactive | inactive | inactive | inactive | inactive | inactive | 0.0871 µM (active) |  |  |  | 10.7 µM (active) |  | inactive | inactive |  |  |  |  |
| C[C@]12CC[C@H]3[C@@H](CCC4=CC(=O)CC[C@@]43C)[C@@H]1CC[C@@H]2C(=O)O | inactive | inactive | inactive | inactive | inactive | inactive | inactive | inactive | inactive |  | inactive |  | inactive |  | inactive | inactive |  |  |  |
| CN(C)CCc1ccc(O)cc1 | inactive | inactive | inactive | inactive | inactive |  | inactive | inactive | inactive | inactive |  | inactive |  |  | inactive | inactive | -2.69% | inactive | inactive |
| O=C(Nc1ccccc1)N(Cc1ccc(Cl)cc1)C1CCCC1 | inactive | inactive |  | inactive | inactive |  | inactive | 12.6 µM (active) |  | 15.9 µM (active) | 15.9 µM (active) | 38.9 µM (active) | 11.2 µM (active) |  | 6.11 µM (active) | 61.1 µM (active) |  |  |  |
| CCOC(=O)C1(c2ccccc2)CCN(CCc2ccc(N)cc2)CC1 | inactive | inactive | inactive | inactive | inactive |  | inactive | 3.47 µM (active) |  |  | inactive | 19 µM (active) |  | inactive | 3.76 µM (active) |  |  |  |  |
| CN1CCC(N(Cc2ccccc2)c2ccccc2)CC1 | inactive | inactive | inactive | inactive | inactive | inactive | inactive | 0.309 µM (active) | inactive | inactive | inactive | 5.35 µM (active) | inactive | inactive | inactive |  |  |  |  |
| C#CCN1C(=O)COc2cc(F)c(N3C(=O)C4=C(CCCC4)C3=O)cc21 | inactive | inactive | inactive | inactive | inactive |  | inactive | 44.8 µM (active) |  | 71 µM (active) |  |  | 35.6 µM (active) |  |  | inactive |  |  |  |
